BL2 CD40 inh: CD40 pathway inhibition in BL2 cells; BL2 NF-kB luciferase reporter, CD40L-induced, 4 h; inhibition, % at 10 µM; 83,000 compounds, 0.94% hits;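 active = mean inhibition of at least 50% with a set share of replicates also reaching that level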;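 note: 0% = neutral control wells and 100% = IKK inhibitor VII at 50 µM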
Starred values were filed as active, the others as inactive; [ ] = another dose, or the depositor's remark. This is one part of a sample in which hits are shown more often than they occur.

SMILES	BL2 CD40 inh
C[C@@H]1CN([C@@H](C)CO)C(=O)c2cc(NC(=O)CCCN(C)C)ccc2O[C@@H]1CN(C)Cc1ccc(Cl)c(Cl)c1	1[25 µM]
C[C@@H]1CN([C@H](C)CO)C(=O)c2cccc(NS(=O)(=O)c3ccc(Cl)cc3)c2O[C@H]1CN(C)Cc1ccc(C(=O)Nc2ccccc2N)cc1	-37[25 µM]
C[C@@H]1CN([C@H](C)CO)C(=O)c2c(c3ccccc3n2C)-c2ccccc2CO[C@@H]1CN(C)CC1CCCCC1	4[25 µM]
O=C1C=CC(=O)N1Cc1cccnc1	7
CCn1c2ccccc2nc2cc3c(cc21)c(Cl)c(=O)c1ccccc13	90*
C=C1CC(COc2cc(=O)oc3ccccc23)(c2ccccc2)OC1=O (stereo not drawn)	31
O=C(N[C@@H]1CC[C@@H](CCn2cc(-c3ccccc3F)nn2)O[C@H]1CO)c1ccc2c(c1)OCO2	3[25 µM]
COc1ccccc1C(=O)NCCC(=O)Nc1nc2ccccc2[nH]1	52*
Cc1cccc(NC(=O)COc2ccc3c(c2)CCC3)n1	-47
COc1ccc(C2NC(C(=O)O)Cc3c2[nH]c2ccccc32)cc1OC (stereo not drawn)	-14
COc1cccc(C#Cc2ccc3c(c2)[C@H]2[C@H](CCN2S(=O)(=O)c2ccc(C)cc2)[C@H](CO)N3)c1	6[25 µM]
Cc1ccccc1S(=O)(=O)N1[C@H](C#N)[C@H](c2ccc(C#CC3CCCC3)cc2)[C@H]1CO	40*
N#C[C@@H]1[C@H](c2ccc(C#Cc3ccc(F)cc3)cc2)[C@@H](CO)N1C(=O)C1CCCC1	87*
c1ccc2c(N3CCCC3)nc(-c3ccncc3)nc2c1	19
C[C@@H]1CN([C@@H](C)CO)C(=O)c2cc(NS(=O)(=O)c3cccs3)ccc2O[C@H]1CN(C)C(=O)NC1CCCCC1	-6
O=C(COc1ccc2c(c1)OCO2)Nc1nnc(Cc2ccccc2)s1	12
O=C(O)CC/C=C/CC1COC(c2ccccc2Cl)OC1c1ccccc1O (stereo not drawn)	-18[25 µM]
c1ccc(N2CCN(c3nc4cc5c(cc4s3)OCCO5)CC2)cc1	-76
NC(=O)CCN1CCCCC1	-5
CCOc1ccccc1NC(=O)c1cccc(NC(=O)c2cccnc2)c1	4
O=C(O)c1cc2ccccc2c2c1C(=O)c1ccccc1-2	7
COC(=O)c1ccc(OC(=O)CCS(=O)(=O)c2ccc(C)cc2)cc1	-3
CCC(=O)N1[C@H](CO)[C@@H](c2ccc(/C=C/c3ccccc3)cc2)C12CN(S(C)(=O)=O)C2	17[25 µM]
COCC(=O)N1CCCCN2[C@H](CO)[C@H](c3ccc(C#Cc4cccnc4)cc3)[C@@H]2C1	0[25 µM]
Cn1cnc(S(=O)(=O)N[C@@H]2CC[C@@H](CC(=O)NCC3CCCCC3)O[C@@H]2CO)c1	-2[25 µM]
SMILES	BL2 CD40 inh
N#C[C@H]1[C@H](c2ccccc2)[C@H](CO)N1S(=O)(=O)c1cccc(F)c1	2[25 µM]
CCS(=O)(=O)N1Cc2ccccc2CC1C(=O)Nc1nc2ccccc2s1 (stereo not drawn)	61*
C[C@H]1CN([C@@H](C)CO)C(=O)c2c(c3ccccc3n2C)-c2ccccc2CO[C@H]1CN(C)C(=O)Nc1cccc(C(F)(F)F)c1	55*[25 µM]
CC=Cc1ccc2n(c1=O)C[C@H]1[C@H](CO)[C@@H](C(=O)N3CCOCC3)N(Cc3ccccc3)[C@@H]21 (mixture of isomers)	7[25 µM]
O=C(C1CCCCC1)N1C[C@@H]2[C@H](c3ccccc31)[C@H](CO)N2C(=O)c1ccccc1F	-5[25 µM]
COC(=O)Cn1cnc2sc3c(c2c1=O)CCCC3	3
O=C(c1cnccn1)N1CC[C@@H]2[C@@H](CO)Nc3ccc(-c4ccccc4F)cc3[C@@H]21	-10[25 µM]
CN1CCN(Cc2nc3ccccc3c(=O)n2Cc2nc(-c3ccc4ccccc4c3)cs2)CC1	60*
COC(=O)CCNS(=O)(=O)c1ccc2ccccc2c1	10
CC(=O)N1C[C@@H]2C(c3ccc(Br)cc3)[C@H](C1)N2C(C)=O (stereo partly drawn)	-3
Fc1ccc(NC2=NCCCCC2)cc1	8
Cc1nn(Cc2ccccc2)c(C)c1C(=O)OCC(=O)c1cc(C)n(CC(F)(F)F)c1C	11
C[C@@H]1CN(C)C(=O)c2cccc(NS(C)(=O)=O)c2O[C@H]1CN(C)S(C)(=O)=O	-4
O=C(CC(=O)c1ccccc1)c1ccccc1	-74
O=[N+]([O-])c1ccc(CS(=O)c2ccccc2)cc1 (stereo not drawn)	-6
CC(C)CC#Cc1ccc([C@@H]2[C@@H](CO)N3C(=O)CN(C(=O)NC4CCCC4)C[C@H]23)cc1	7
Cc1nc2cc(CO)ccc2n1C	2
O=C(NC(=S)/C(=C1\CCCCCN1)[N+](=O)[O-])c1ccccc1	72*
COCC#Cc1ccc([C@H]2[C@@H](CO)N3C(=O)CN(C(=O)c4ccncc4)C[C@H]23)cc1	2[25 µM]
Cc1ccccc1-c1ccc(C2[C@@H]3CN(Cc4ccc5c(c4)OCO5)C[C@H]2N3)cc1 (stereo partly drawn)	9[25 µM]
CCOC(=O)N1CCN(S(=O)(=O)c2ccc3c(c2)CCN3C(=O)C2CCC2)CC1	3
C[C@H]1CN([C@@H](C)CO)C(=O)c2c(c3ccccc3n2C)-c2ccccc2CO[C@H]1CN(C)S(=O)(=O)c1ccccc1	25
Oc1ccc(CN2CCCc3ccccc32)c2cccnc12	11
O=C(c1cccnc1)N1C[C@H]2[C@@H](c3ccccc31)[C@@H](CO)N2CC1CCCCC1	4[25 µM]
COc1ccc2c3c([nH]c2c1)[C@H](CO)N(S(=O)(=O)c1cn(C)cn1)CC31CCN(CC2CCCC2)CC1	3
SMILES	BL2 CD40 inh
c1ccc(-c2noc(-c3ccc4c(c3)OCO4)n2)nc1	75*
O=C(C1CCCC1)N1CC(=O)N2[C@H](CO)[C@@H](c3ccc(-c4cccnc4)cc3)[C@H]2C1	7
COc1ccc(C#Cc2ccc3c(c2)O[C@H](CN(C)C(=O)CN2CCOCC2)[C@@H](C)CN([C@H](C)CO)S3(=O)=O)cc1	-3[25 µM]
COC(=O)[C@@H]1[C@@H](CO)[C@@H]2Cn3c(ccc(-c4ccccc4)c3=O)[C@@H]2N1Cc1ccccc1F	-5[25 µM]
Cc1noc(C)c1S(=O)(=O)N(C)C[C@@H]1OCc2ccccc2-c2c(n(C)c3ccccc23)C(=O)N([C@@H](C)CO)C[C@H]1C	46[25 µM]
Cc1ccc(S(=O)(=O)Nc2ccc3c(c2)CC(=O)N([C@@H](C)CO)C[C@H](C)[C@@H](CN(C)S(C)(=O)=O)O3)cc1	3
C[C@H]1CCCCO[C@H](CN(C)C(=O)CCC(F)(F)F)[C@@H](C)CN([C@@H](C)CO)C(=O)c2cc(NC(=O)C3CCCCC3)ccc2O1	14[25 µM]
C[C@H]1CN([C@@H](C)CO)C(=O)c2c(c3ccccc3n2C)-c2ccccc2CO[C@H]1CN(C)C(=O)c1cc(Cl)cc(Cl)c1	44[25 µM]
CN(C)C(=O)C(CCN1CCC(O)(c2ccc(Cl)cc2)CC1)(c1ccccc1)c1ccccc1	50*
NC(c1csc(Nc2cc(Oc3ccccc3)ncn2)n1)c1ccccc1Cl (stereo not drawn)	-15
COc1ccccc1N(C(C)=O)C1=C(Cl)C(=O)c2ccccc2C1=O	101*
CO[C@@H]1CN(C)C(=O)c2cc(NS(=O)(=O)c3cccc(Cl)c3)ccc2OC[C@H](C)NC[C@H]1C	-6[25 µM]
COc1ccc(S(=O)(=O)N(C)C[C@@H]2Oc3ccc(NC(=O)Nc4ccc(C(F)(F)F)cc4)cc3C(=O)N([C@H](C)CO)C[C@H]2C)cc1	53*[25 µM]
COc1ccc(NC(=O)N(C)C[C@H]2Oc3c(NS(=O)(=O)c4c(C)noc4C)cccc3C(=O)N([C@@H](C)CO)C[C@H]2C)cc1	-7[25 µM]
Cc1ccccc1NC(=O)c1ccc(Cl)c(NC(=O)C2CCCC2)c1	2

Assay outcomes (PubChem BioAssay)
